In PubChem BioAssay AID686978 (National Center for Advancing Translational Sciences (NCATS), 2013):
Out of some 420,000 compounds screened, about 64,000 (15%) were called active. Inconclusive results (about 27%) are left out. The call rests on the fitted dose curve; in most records, active means well fitted inhibition curve with a large enough effect; inconclusive means small, poorly fitted or top-dose-only effect; inactive means flat fitted curve, though single readings scatter. These entries were drawn from the full list. Entries that show only a call come without a potency.

assay: qHTS for Inhibitors of human tyrosyl-DNA phosphodiesterase 1 (TDP1): qHTS in cells in absence of CPT; conditions: DT40 Tdp1-/- hTDP1 cells, no CPT, ATP luminescence, 48 h; activity change, negative = growth inhibition: at 46.2 µM (top of the series); further: nearly all actives have a fitted effect of over 55% in size
Outline: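 Cells were dispensed at 400 per well, compounds added by pin tool, plates incubated ≥48 hr at 37 °C, then CellTiter-Glo added for 30 min at room temperature before luminescence reading. Line: DT40 Tdp1-/- complemented with hTDP1; camptothecin omitted.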
Potency means the concentration at half of the fitted maximal effect.

| Structure (SMILES) | Potency |
| --- | --- |
| O=C(COCc1cc(-c2ccc3c(c2)OCO3)on1)N1CCN(c2cccc(Cl)c2)CC1 | inactive |
| Cc1c(NC(=O)c2cc(-c3ccc(Cl)s3)nc3ccccc23)c(=O)n(-c2ccccc2)n1C | 16.4 µM (active) |
| Nn1cnnc1N/N=C/c1cc([N+](=O)[O-])c(Cl)cc1Cl | inactive |
| CCOC(=O)c1c(/N=C/c2cc(C)ccc2O)sc2c1CCC2 | inactive |
| COC(=O)C(C)n1cnc2c(nnn2-c2ccc(F)cc2)c1=O (stereo unspecified) | inactive |
| O=C(O)c1ccc(S(=O)(=O)c2ccccc2)s1 | inactive |
| CCOC(=O)C(=O)Nc1nc(-c2ccccc2)c(CC)s1 | inactive |
| CCCn1c(N)c(N(CCOC)C(=O)C2CCCC2)c(=O)[nH]c1=O | inactive |
| COc1ccc(CCNC(=O)c2ccc(NC(=O)CC3SC(N4CCCCC4)=NC3=O)cc2)cc1OC (stereo unspecified) | inactive |
| CCOC(=O)N1CCC(NC(=O)Cc2cn(C)c3ccccc23)CC1 | inactive |
| Cc1cccc(C(=O)NC(=S)N2CCN(c3ccc([N+](=O)[O-])cc3)CC2)c1 | 16.4 µM (active) |
| CN(C(=O)COC(=O)c1cc(=O)[nH]c2ccccc12)C1CCCCC1 | inactive |
| CCOc1ccc(C(=O)Nc2nccs2)cc1[N+](=O)[O-] | inactive |
| CCOc1ccccc1NC(=O)C1CCCN(S(=O)(=O)c2cn(C)cn2)C1 (stereo unspecified) | inactive |
| Cc1ccccc1N1CCN(CCCN2C(=O)C3CCCCN3C2=O)CC1 (stereo unspecified) | inactive |
| COc1ccc(-c2ccc(CN3C(C(C)C)C(=O)N(Cc4cn(CC5CCCCC5)nn4)CCS3(=O)=O)cc2)cn1 (stereo unspecified) | 23.1 µM (active) |
| COc1ccc(-c2csc3ncnc(N4CCN(S(=O)(=O)c5ccccc5C#N)CC4)c23)cc1 | 16.4 µM (active) |
| CCOC(=O)c1cc(-c2sc(NC(=O)c3ccccc3)nc2C)n(CCO)n1 | 6.51 µM (active) |
| Cc1nc2ccccc2n1CC(=O)N/N=C/c1cccnc1 | inactive |
| CC(NC(=O)Nc1ccccc1)c1ccccc1 (stereo unspecified) | inactive |
| Fc1ccc(Nc2nc(SCc3ccccc3Cl)nc3ccccc23)cc1 | 16.4 µM (active) |
| COc1cccc(NC(=O)CN2CCN(CC(=O)Nc3ccccc3Cl)CC2)c1 | inactive |

| Structure (SMILES) | Potency |
| --- | --- |
| CCOC(=O)c1c(-c2cccc(N)c2)cn2ccccc12 | inactive |
| Cc1nc(N=C(N)N)nc2c(C)cccc12 | 20.6 µM (active) |
| C=CCNC(=S)NNC(=O)c1ccc(Br)o1 | inactive |
| O=[N+]([O-])c1cc(C(F)(F)F)ccc1NN=C1CCCC1 | inactive |
| CCCNC(=O)C(=O)Nc1cc2c3c(c1)CCC(=O)N3CCC2 | inactive |
| CCC1=C(C(=O)OC)C(c2cc(OC)ccc2OC)C(C#N)=C(N)O1 (stereo unspecified) | inactive |
| O=C1COc2ccc(C(=O)CSc3ccc(Br)cc3)cc2N1 | 16.4 µM (active) |
| Cc1cc2nnc(SCC(=O)N3CCN(c4ccccc4)CC3)n2c(N)n1 | inactive |
| Cc1cc([N+](=O)[O-])nn1Cc1ccc(F)cc1 | inactive |
| O=C(NC1CCCCC1)C1CC(=O)N(CCc2ccccc2)C1 (stereo unspecified) | inactive |
| COCCN(C(=O)CCC(=O)Nc1nccs1)C(C(=O)NCCC(C)C)c1ccc(F)cc1 (stereo unspecified) | inactive |
| N#Cc1ccc[n+](CC(=O)c2ccc(O)c(O)c2)c1 | inactive |
| CC(=O)Nc1ccc(Nc2nc3c(S(=O)(=O)c4ccc(C)c(C)c4)nnn3c3ccccc23)cc1 | inactive |
| CCOc1cc(C(=S)N2CCOCC2)ccc1OS(=O)(=O)c1ccc(Br)cc1 | 20.6 µM (active) |
| O=c1oc2ccccc2c(CNc2ccccc2)c1[N+](=O)[O-] | inactive |
| Cc1c(S(=O)(=O)NCc2ccccc2)c(=O)n(C)c(=O)n1C | inactive |
| CN(Cc1nc2ccccc2s1)C(=O)c1ccc(F)cc1 | inactive |
| N/C(=N\OC(=O)c1ccc2c(c1)OCO2)c1ccc(Br)cc1 | inactive |
| C=CCNCCCCOc1ccccc1 | inactive |
| COc1cc(Cl)c(S(=O)(=O)N2CCN(Cc3ccc4c(c3)OCO4)CC2)cc1Cl | inactive |
| COc1ccc(NS(=O)(=O)c2ccc(NC(=O)c3ccc(N(C)S(C)(=O)=O)cc3)cc2)cc1 | 8.2 µM (active) |
| COc1ccc(/C=N/NC(=O)c2cccc(C(F)(F)F)c2)cc1 | inactive |

| Structure (SMILES) | Potency |
| --- | --- |
| COc1ccc(C2CC(=O)n3c(nc4ccccc43)S2)cc1OC (stereo unspecified) | inactive |
| O=C(CCC(=O)n1ncc2ccccc21)NCc1ccccc1Cl | inactive |
| O=C(O)CCC(=O)NCc1ccc2[nH]c3c(c2c1)CCCC3 | inactive |
| COC(=O)COc1ccc2c(=O)c(Oc3ccccc3Br)coc2c1 | inactive |
| CCOC(=O)COc1nc(C)cc(C(F)(F)F)c1C#N | inactive |
| NC(=O)CSC1=Nc2ccccc2C2=NC(CCC(=O)NCc3ccc(F)cc3)C(=O)N12 (stereo unspecified) | inactive |
| COc1cc(NC(=O)C2CC(c3ccccc3O)=NO2)c(OC)cc1Cl (stereo unspecified) | inactive |
| CC(Cc1cccs1)NC(=O)NC1CCCCC1 (stereo unspecified) | inactive |
| Cc1ccc(S(=O)(=O)CCC(=O)OCC(=O)N(C)C2CCS(=O)(=O)C2)cc1 (stereo unspecified) | inactive |
| Cc1ccc(NC(=O)c2sccc2C)cc1[N+](=O)[O-] | inactive |
| CCC(C)(C)C1CCC(=NNC(=O)c2ccc(Br)o2)CC1 (stereo unspecified) | inactive |
| CCOC(=O)c1c(NC(=O)c2cc(-c3ccc(Cl)cc3)on2)sc2c1CCCC2 | inactive |
| O=C1NC(c2ccncc2)Nc2sc3c(c21)CCCC3 (stereo unspecified) | inactive |
| CCC1NC(=O)c2cccnc2-n2c1nc1ccc(C)cc1c2=O (stereo unspecified) | inactive |
| O=C(C(=O)N1CCN(c2ccccc2)CC1)c1ccc2c(c1)OCO2 | inactive |
| CC(=O)Nc1cccc([N+](=O)[O-])c1 | inactive |
| COc1ccc(-c2cc(=O)c3c(O)cc(O[C@@H]4O[C@H](CO[C@@H]5O[C@@H](C)[C@H](O)[C@@H](O)[C@H]5O)[C@@H](O)[C@H](O)[C@H]4O)cc3o2)cc1O | inactive |
| COc1ccc(/C(N)=N/OC(=O)Cc2ccccc2)cc1 | inactive |
| O=S(=O)(/C=C/c1ccccc1)NCCc1ccccn1 | inactive |
| O=C(NC(=S)NC1CCSC1=O)c1ccccc1F (stereo unspecified) | inactive |
| COc1ccc(N2CCN(CCNC(=O)CCN3C(=O)COc4ccccc43)CC2)cc1 | inactive |
| O=C(COC(=O)/C=C/c1ccc(Cl)cc1)NC1CCS(=O)(=O)C1 (stereo unspecified) | 18.4 µM (active) |
